These results are taken from PubChem BioAssay (NCATS).

Records with an inconclusive call do not appear. The source made the active and inactive calls. Unless noted, the call rests on the fitted dose curve; in most records, active means well fitted curve in the direction sought with a large enough effect; inconclusive means small, poorly fitted or top-dose-only effect, or another doubt; inactive means no such curve, though single readings can be large; an effect the other way counts as inactive or inconclusive.

The target in test [1] is Catechol O-methyltransferase (Homo sapiens) (UniProt P21964). Kind of test: Confirmatory Screen for Target Class Profiling of Small Molecule Inhibitors of Methyltransferases (AID 1745852; calls by dose curve; further: potency means the concentration at half of the fitted maximal effect; on activity change, negative = inhibition: on the % scale 0 is the no-effect control and ±100 the full control effect). The following applies: MTase-Glo luminescence, SAH detection, recombinant enzyme; measured here: COMT max response; stronger effect = lower value.
Sequence of Catechol O-methyltransferase (Homo sapiens) (P21964 whole entry, looked up): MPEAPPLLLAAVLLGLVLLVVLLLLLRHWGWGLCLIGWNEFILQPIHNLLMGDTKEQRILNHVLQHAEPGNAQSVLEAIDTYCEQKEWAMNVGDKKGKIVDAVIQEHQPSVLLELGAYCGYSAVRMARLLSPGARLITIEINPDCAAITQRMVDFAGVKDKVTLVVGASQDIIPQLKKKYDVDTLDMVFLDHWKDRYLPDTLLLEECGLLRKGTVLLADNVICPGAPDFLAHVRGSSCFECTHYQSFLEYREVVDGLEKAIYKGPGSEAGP
Test [2] has as its target Guanidinoacetate N-methyltransferase (Homo sapiens) (UniProt Q14353). The test is described as above. To be noted: MTase-Glo luminescence, SAH detection, recombinant enzyme; activity change, negative = inhibition: at 57.3 µM (top of the series) unless noted; series mostly up to 57.3 µM.
Test [3] deals with Nicotinamide N-methyltransferase (Homo sapiens) (UniProt P40261). The description is as above. The following applies: MTase-Glo luminescence, SAH detection, recombinant enzyme; measured here: NNMT max response; stronger effect = lower value.
Sequence of Nicotinamide N-methyltransferase (Homo sapiens) (P40261 whole entry, looked up): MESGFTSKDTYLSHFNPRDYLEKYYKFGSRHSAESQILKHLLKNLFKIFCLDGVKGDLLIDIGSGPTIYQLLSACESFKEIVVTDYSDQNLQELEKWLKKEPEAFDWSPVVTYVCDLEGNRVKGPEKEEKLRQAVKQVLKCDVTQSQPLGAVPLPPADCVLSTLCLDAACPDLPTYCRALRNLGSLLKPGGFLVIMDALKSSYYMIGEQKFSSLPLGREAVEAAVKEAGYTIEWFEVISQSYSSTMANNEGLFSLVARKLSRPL
Test [4] has as its target Phenylethanolamine N-methyltransferase (Homo sapiens) (UniProt P11086). Described as above. To be noted: MTase-Glo luminescence, SAH detection, recombinant enzyme; measured here: PNMT max response; stronger effect = lower value.
Test [5] can be described thus: NCATS anti-infectives library activity on HEK293 viability as a counter-qHTS vs the C. elegans viability qHTS (AID 1745854).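 Further: HEK293 cells exposed to compounds for 24 hr before the viability read; on the % scale 0 is the no-effect control and ±100 the full control effect.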 To be noted: HEK293 viability counter-screen; series mostly up to 41.8 µM. The gist of the method:
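Compounds were acoustically plated (several concentrations, 1:5, final up to 41.7 uM), then 1500 HEK293 cells added per well and incubated 24 hr at 37C, 5% CO2. CellTiter-Glo was added and luminescence read after 10 min.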
A general note: In qHTS, concentration-response curves come from the screen itself.

Test [6] can be described thus: qHTS drug screen for cell cycle checkpoint inhibitors in PARPi-resistant BRCA-mutant ovarian cancer cell lines. (AID 1963452; calls by dose curve). To be noted: PEO1/OlaR viability, CellTiter-Glo luminescence, 96 h, stronger effect = lower value. The gist of the method: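 PEO1, PEO4 and PEO1/OlaR ovarian cancer cells, 600 per well, exposed 96 h at 37C to a dilution series. Viability read by CellTiter-Glo luminescence, normalized to DMSO and empty wells; activity summarized as Z-AUC.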

Test [7] has as its target Cytochrome P450 1A2 (Homo sapiens) (UniProt P05177). The test is described as follows: p450-cyp1a2 (AID 410; calls by dose curve; further: potency means the concentration at half of the fitted maximal effect). The following applies: recombinant CYP1A2, luciferin-ME demethylation, luminescence; series mostly up to 57 µM. The gist of the method: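 Luminescent readout of luciferin formed from Luciferin-ME by human CYP1A2; data normalized against complete inhibition by 57 uM furafylline. Enzyme 20nM, substrate 100uM at Km, 100mM KPO4 buffer, 60 min reaction at room temperature.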

The target in test [8] is Glucocorticoid receptor (Homo sapiens) (UniProt P04150). Kind of test: GR-GFP Redistribution (AID 450;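 active means compounds whose dose series gives a full or clear partial fitted curve of increased nuclear translocation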; further: potency means the concentration at half of the fitted maximal effect). To be noted: U2OS GR-GFP nuclear translocation, laser cytometry, 2 h.
Sequence of Glucocorticoid receptor (Homo sapiens) (P04150 whole entry, looked up, the tested form may be a part): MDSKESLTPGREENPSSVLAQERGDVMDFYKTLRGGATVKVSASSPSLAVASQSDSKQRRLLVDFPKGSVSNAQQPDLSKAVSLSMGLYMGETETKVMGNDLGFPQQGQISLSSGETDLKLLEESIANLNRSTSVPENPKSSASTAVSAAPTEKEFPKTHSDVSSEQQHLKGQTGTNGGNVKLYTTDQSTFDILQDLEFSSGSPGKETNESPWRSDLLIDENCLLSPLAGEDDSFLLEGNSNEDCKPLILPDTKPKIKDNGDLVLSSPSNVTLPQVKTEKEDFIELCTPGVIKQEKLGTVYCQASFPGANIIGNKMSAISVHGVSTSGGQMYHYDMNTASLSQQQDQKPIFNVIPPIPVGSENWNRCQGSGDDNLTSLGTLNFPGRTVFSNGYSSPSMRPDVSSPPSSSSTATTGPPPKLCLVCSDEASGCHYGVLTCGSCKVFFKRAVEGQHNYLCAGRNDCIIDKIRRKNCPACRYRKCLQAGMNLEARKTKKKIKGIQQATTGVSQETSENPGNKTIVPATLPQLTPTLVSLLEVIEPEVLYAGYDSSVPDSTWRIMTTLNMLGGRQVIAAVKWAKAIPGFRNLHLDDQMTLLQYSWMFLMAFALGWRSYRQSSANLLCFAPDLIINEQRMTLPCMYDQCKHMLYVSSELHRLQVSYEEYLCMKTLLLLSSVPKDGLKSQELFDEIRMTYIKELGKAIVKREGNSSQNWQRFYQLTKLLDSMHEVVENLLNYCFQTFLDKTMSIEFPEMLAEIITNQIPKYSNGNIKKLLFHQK
The target is the same in test [9]. The test is described as follows: GR-EFC Redistribution (AID 451; calls by dose curve; further: potency means the concentration at half of the fitted maximal effect). The following applies: CHO-K1 GR-EFC translocation, beta-gal luminescence, 2 h. The gist of the method: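 Translocation of GR-ED fusion to nuclear EA restores b-gal, read by luminescence after 1 h room-temperature detection. Engineered CHO-K1 biosensor cells, 1,000/well, exposed 2 h at 37 C to titrations up to 46 uM final.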

Test [10] addresses Mitogen-activated protein kinase 10 (Mus musculus) (UniProt Q61831). Kind of test: JNK3 AlphaScreen Assay (AID 530; active means well fitted curve in either direction with a large enough effect, not every such curve was filed as active;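 further: kinase came from lysate of stimulated human HepG2 cells; signal reports phosphorylation of biotinylated GST-cJun 1-79 at Ser73 with 10 µM ATP; on the % scale 0 is the no-effect control and ±100 the full control effect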). The following applies: JNK3 lysate, c-Jun phosphorylation; series mostly up to 57.1 µM. The gist of the method: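 Compound titrations were preincubated 15 minutes at room temperature with substrate, antibody and pre-activated JNK3-containing HepG2 lysate. Reactions were started with 10 uM ATP and stopped with EDTA-containing bead buffer for AlphaScreen detection.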
(Alpha assays give light when donor and acceptor beads are brought close together.)

Test [11] concerns the target 3',5'-cyclic-AMP phosphodiesterase 4B (Homo sapiens) (UniProt Q07343). The test is described as follows: qHTS Assay for Inhibitors of PDE-IV (AID 607; active means well fitted activation curve with a large enough effect in the main read-out, with a control signal flat, not every such curve was filed as active; further: % of control where 0% means no effect). To be noted: HEK293 ACTOne CNG channel cells, membrane potential fluorescence; series mostly up to 22.9 µM. The gist of the method:
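The readout is membrane depolarisation from a cAMP-sensing CNG channel, detected with a potential dye at ex 535/em 590. Cells were HEK293-derived (endogenous PDE-IV) at 1000 cells/well, titrated up to 22.9 uM final.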

Test [12] deals with Cytochrome P450 2C9 (Homo sapiens) (UniProt P11712). Kind of test: qHTS Assay for Inhibitors and Substrates of Cytochrome P450 2C9 (AID 883). Further: on the % scale 0 is the no-effect control and ±100 the full control effect; nearly all actives have a fitted effect of over 60% in size. To be noted: recombinant CYP2C9, luciferin-H luminescence, 60 min; series mostly up to 57.1 µM. The gist of the method: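 Luminescent read-out of deoxyluciferin hydroxylation, normalized to 57uM sulphaphenazole (AC100). Reaction: 10nM enzyme, 100uM Luciferin-H (equal to KM), 25mM KPO4, 10 min compound preincubation, then 60 min with NADPH regeneration, both at 37C.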
Sequence of Cytochrome P450 2C9 (Homo sapiens) (P11712 whole entry, looked up): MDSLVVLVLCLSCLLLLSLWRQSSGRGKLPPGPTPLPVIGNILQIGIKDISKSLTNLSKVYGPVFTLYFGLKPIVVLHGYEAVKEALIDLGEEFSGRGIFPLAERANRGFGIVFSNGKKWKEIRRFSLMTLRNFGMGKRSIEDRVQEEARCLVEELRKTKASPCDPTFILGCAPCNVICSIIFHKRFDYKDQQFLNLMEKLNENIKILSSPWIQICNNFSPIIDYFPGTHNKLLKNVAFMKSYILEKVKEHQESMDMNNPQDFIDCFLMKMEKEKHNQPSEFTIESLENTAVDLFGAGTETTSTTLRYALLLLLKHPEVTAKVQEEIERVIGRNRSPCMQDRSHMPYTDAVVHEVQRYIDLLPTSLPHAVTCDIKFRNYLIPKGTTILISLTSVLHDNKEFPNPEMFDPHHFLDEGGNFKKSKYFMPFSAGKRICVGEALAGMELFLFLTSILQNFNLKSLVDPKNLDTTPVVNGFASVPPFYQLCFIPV

Test [13] addresses Cytochrome P450 3A4 (Homo sapiens) (UniProt P08684). Kind of test: qHTS Assay for Activators of Cytochrome P450 3A4 (AID 885). Further: nearly all actives have a fitted effect of over 65% in size. To be noted: recombinant CYP3A4, Luciferin-PPXE luminescence, 60 min; series mostly up to 57.1 µM. The gist of the method: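 Steps: enzyme/substrate mix dispensed; compound added, 10 min RT; NADPH regeneration solution added, 60 min RT; luciferin detection buffer stops reaction; 20 min later luminescence measured.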

Test [14] concerns the target Cytochrome P450 2D6 (Homo sapiens) (UniProt P10635). Kind of test: qHTS Assay for Inhibitors and Substrates of Cytochrome P450 2D6 (AID 891).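 Further: luciferin methyl ether substrate demethylated by CYP2D6 with NADPH regeneration; on the % scale 0 is the no-effect control and ±100 the full control effect; nearly all actives have a fitted effect of over 60% in size.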 The following applies: recombinant CYP2D6, luciferin-ME EGE luminescence; series mostly up to 57.1 µM. The gist of the method:
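Human CYP2D6 (5 nM) with 30 uM Luciferin-ME EGE (at Km) in 100 mM KPO4, compound preincubated 10 min, then NADPH regeneration system for 60 min at room temperature. Luciferin read by luminescence; normalized to 1.43 uM quinidine.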

The target in test [15] is Cytochrome P450 2C19 (Homo sapiens) (UniProt P33261). Kind of test: qHTS Assay for Inhibitors and Substrates of Cytochrome P450 2C19 (AID 899). Further: on the % scale 0 is the no-effect control and ±100 the full control effect; nearly all actives have a fitted effect of over 60% in size. The following applies: recombinant CYP2C19, luciferin-H EGE luminescence; series mostly up to 57.1 µM. The gist of the method:
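Luminescence readout of luciferin formed from 10uM Luciferin-H EGE (KM level) by 5 nM CYP2C19 in 50mM KPO4. 60 min NADPH-driven reaction at 37C after 10 min compound preincubation; data scaled to 57uM ketoconazole inhibition.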

Test [16] addresses DNA dC->dU-editing enzyme APOBEC-3G (Homo sapiens) (UniProt Q9HC16). Kind of test: qHTS for inhibitors of Vif-A3G interactions: Validation (AID 588379). Further: 0% is about no effect. To be noted: Vif-A3G protein interaction assay; series mostly up to 46.1 µM. The gist of the method: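 HeLa cells stably expressing Vif and A3G-eYFP, 700 cells/well, incubated overnight at 37 deg C, then exposed to compound overnight at 37 deg C. Inhibition of Vif-mediated degradation read as increased yellow fluorescence (Ex 488/Em 500-530) by laser-scanning cytometry.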

The target of test [17] is Glutathione peroxidase 1 (Homo sapiens) (UniProt P07203). Kind of test: Primary qHTS Assay for Inhibitors of Recombinant Selenoprotein Glutathione Peroxidase 1 (GPX1) (AID 1845191). Further: potency means the concentration at half of the fitted maximal effect; nearly all actives have a fitted effect of over 65% in size. The following applies: recombinant GPX1, GR-coupled NADPH fluorescence, 15 min; series mostly up to 48.8 µM. The gist of the method:
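10 nM GPX1 + cpd, 30 min RT; start w/ 1 mM GSH, 0.5 mM cumene hydroperoxide, 0.5 mM NADPH, 100 nM GR, 0.01% BSA; buffer 50 mM Tris-HCl pH 7.5, 2 mM EDTA, 150 mM NaCl; Fl 340/450, 0 & 15 min.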

Sequence of Phenylethanolamine N-methyltransferase (Homo sapiens) (P11086 whole entry, looked up): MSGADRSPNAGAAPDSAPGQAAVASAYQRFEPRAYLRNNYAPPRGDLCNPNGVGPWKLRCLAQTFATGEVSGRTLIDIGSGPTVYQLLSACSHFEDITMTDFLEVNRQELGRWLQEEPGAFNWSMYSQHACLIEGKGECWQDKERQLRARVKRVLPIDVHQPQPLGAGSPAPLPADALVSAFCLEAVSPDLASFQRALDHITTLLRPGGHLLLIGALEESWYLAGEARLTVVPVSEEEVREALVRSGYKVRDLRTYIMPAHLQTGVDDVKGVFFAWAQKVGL
Sequence of Glutathione peroxidase 1 (Homo sapiens) (P07203 whole entry, looked up): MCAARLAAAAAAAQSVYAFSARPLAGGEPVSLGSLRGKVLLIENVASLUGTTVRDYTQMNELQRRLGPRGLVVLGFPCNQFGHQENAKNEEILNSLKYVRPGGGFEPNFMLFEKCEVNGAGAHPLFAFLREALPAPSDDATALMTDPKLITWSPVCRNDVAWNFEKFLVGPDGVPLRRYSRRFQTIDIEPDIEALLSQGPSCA
Sequence of Cytochrome P450 2D6 (Homo sapiens) (P10635 whole entry, looked up): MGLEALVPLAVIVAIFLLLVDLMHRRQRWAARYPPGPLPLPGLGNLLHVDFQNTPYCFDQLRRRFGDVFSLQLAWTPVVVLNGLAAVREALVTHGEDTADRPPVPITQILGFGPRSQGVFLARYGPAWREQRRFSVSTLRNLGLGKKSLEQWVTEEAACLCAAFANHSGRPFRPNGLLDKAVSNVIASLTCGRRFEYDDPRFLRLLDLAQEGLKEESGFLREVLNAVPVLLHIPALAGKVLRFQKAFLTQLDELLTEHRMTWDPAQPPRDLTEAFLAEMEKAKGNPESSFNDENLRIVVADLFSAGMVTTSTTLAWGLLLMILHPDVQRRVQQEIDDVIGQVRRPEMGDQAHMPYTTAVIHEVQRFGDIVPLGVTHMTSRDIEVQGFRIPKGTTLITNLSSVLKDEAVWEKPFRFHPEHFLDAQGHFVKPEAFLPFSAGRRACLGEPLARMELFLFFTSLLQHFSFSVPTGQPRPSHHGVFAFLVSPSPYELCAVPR
Sequence of 3',5'-cyclic-AMP phosphodiesterase 4B (Homo sapiens) (Q07343 whole entry, looked up): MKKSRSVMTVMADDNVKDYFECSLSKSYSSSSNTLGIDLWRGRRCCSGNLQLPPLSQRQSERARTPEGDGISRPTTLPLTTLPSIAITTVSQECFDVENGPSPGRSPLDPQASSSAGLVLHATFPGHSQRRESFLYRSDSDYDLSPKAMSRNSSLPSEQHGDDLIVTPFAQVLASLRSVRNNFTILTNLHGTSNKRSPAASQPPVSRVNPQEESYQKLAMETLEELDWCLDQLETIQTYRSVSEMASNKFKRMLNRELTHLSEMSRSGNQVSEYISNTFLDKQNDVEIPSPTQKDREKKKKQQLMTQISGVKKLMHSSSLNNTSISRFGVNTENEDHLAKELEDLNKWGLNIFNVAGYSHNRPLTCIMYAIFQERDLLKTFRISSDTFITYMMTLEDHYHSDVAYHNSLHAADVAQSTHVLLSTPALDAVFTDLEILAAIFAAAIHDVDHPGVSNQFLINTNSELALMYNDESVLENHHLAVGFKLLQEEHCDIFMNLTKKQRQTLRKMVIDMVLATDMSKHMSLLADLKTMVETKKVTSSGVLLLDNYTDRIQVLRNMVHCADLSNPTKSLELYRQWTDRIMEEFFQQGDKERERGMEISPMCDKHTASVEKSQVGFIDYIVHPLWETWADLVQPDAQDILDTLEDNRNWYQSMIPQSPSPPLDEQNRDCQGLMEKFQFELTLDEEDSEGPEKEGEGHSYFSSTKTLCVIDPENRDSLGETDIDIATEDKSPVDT
Sequence of DNA dC->dU-editing enzyme APOBEC-3G (Homo sapiens) (Q9HC16 whole entry, looked up): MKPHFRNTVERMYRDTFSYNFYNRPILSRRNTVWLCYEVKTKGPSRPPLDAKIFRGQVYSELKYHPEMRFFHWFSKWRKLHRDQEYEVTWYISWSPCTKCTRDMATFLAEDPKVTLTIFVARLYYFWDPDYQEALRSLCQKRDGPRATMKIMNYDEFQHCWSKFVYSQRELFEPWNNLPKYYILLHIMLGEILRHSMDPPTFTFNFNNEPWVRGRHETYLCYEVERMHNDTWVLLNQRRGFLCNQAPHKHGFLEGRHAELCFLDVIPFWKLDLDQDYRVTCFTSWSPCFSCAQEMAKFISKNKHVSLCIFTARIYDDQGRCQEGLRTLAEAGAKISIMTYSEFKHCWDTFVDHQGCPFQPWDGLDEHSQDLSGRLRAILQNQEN
Sequence of Cytochrome P450 3A4 (Homo sapiens) (P08684 whole entry, looked up): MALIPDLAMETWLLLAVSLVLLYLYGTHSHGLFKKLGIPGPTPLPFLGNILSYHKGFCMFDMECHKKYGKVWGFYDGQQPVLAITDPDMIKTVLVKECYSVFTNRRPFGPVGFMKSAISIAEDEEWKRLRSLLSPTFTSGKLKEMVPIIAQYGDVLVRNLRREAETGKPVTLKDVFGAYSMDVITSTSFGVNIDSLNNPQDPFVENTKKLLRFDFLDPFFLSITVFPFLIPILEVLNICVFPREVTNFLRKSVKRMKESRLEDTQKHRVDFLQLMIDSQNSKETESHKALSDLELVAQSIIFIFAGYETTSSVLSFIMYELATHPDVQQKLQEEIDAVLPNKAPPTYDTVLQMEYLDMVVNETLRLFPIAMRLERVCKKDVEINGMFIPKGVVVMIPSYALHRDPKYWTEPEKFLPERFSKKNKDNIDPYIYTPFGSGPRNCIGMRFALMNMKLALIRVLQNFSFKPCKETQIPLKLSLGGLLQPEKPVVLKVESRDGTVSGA
Sequence of Cytochrome P450 1A2 (Homo sapiens) (P05177 whole entry, looked up): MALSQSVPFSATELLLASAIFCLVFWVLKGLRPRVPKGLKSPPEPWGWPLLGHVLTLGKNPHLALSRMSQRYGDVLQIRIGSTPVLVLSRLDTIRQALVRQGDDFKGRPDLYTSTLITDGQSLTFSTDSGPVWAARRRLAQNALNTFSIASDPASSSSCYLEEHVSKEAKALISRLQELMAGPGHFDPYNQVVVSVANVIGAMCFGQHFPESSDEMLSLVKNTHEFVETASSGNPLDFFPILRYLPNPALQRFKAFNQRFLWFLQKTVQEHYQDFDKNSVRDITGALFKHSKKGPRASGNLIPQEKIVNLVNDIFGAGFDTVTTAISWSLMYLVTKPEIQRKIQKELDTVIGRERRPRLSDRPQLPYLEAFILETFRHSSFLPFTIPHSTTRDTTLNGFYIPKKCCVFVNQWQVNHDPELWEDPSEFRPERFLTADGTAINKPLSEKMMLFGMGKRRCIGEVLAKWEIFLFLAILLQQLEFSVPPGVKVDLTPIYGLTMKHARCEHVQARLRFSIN

Regarding `COc1ccc(-c2[nH]nc3ncc(C(=O)N4CCC(c5ccccc5)CC4)nc23)c(C)c1`, the activity in [1] was -39.6%; in test [3], -23.9%; in test [4] it was -53.6%. Also, in test [2], the activity change, negative = inhibition was -20.4% [at 85.7 µM].
As for `COc1cc2c(c(OC)c1OC)-c1c(cc(OC)c(OC)c1OC)CC(C)C(C)C2` (stereo not drawn), the Potency entry in test [5] is “inactive”.
For the compound `NC(=O)c1cccc2[nH]c(-c3ccc([C@@H]4CCCN4)cc3F)nc12`, the activity in [1] was -9.14%; in test [3], -23.8%; in test [4] it was -6.69%. The activity change, negative = inhibition in [2] was -8.18%. The Potency result in [5] was “inactive”. Also, the Z-AUC in test [6] was -0.692 (inactive); in [6] (measured here: PEO1 parental Z-AUC) it was -1.03; in test [6] (measured here: PEO4 Z-AUC), -0.377.
Regarding `COc1ccc(-c2oc3ccc(C)cc3c(=O)c2O)cc1OC`, the Potency in test [7] was 0.251 µM (active); in test [8], > 46 µM (inactive); in test [9] it was > 46 µM (inactive). The Potency entry in test [10], in test [11], in test [12], in [14] and in test [15] was “inactive” throughout. In addition, the outcome in test [13] and in [16] was “inactive” throughout. Moreover, the activity in test [1] is -1%; in test [3], 1.6%; in test [4], 4.32%. Also, the activity change, negative = inhibition in test [2] amounted to 0%.
For the compound `C/C(=N\NC(=O)C(NC(=O)c1ccccc1)c1n[nH]c(=O)c2ccccc12)c1cccc(Br)c1` (stereo not drawn), the Potency entry in test [5] is “inactive”.
For the compound `CC(C)c1ccc(NC(=O)Cn2c(=O)oc3cc(S(=O)(=O)NCc4ccccc4)ccc32)cc1`, the results for the activity in test [1], in test [3] and in [4] were 0%, -3.77% and 0%, respectively. Besides, the activity change, negative = inhibition in test [2] was 0%.
`O=C(Nc1ccc2c(N3CCCC3)ncnc2c1)c1cc(F)ccc1Cl`: the activity is -8.67% in test [1], -15.4% in test [3] and -17.8% in test [4]. The activity change, negative = inhibition in test [2] is -7.52%.
For the compound `COc1cc2nc(N3CCCCC3)nc(NC3CCN(Cc4ccccc4)CC3)c2cc1OC`, the figures for the activity in test [1], in test [3] and in test [4] were 11.8%, -38.9% and 1.57%, respectively. For the same compound, the results for the Potency in [2] and in test [17] were 0.968 µM (active) and 16.1 µM (active), respectively.
As for `Cc1ccc(-c2ccc3c(c2)C=C(C(=O)Nc2ccc(C[N+](C)(C)C4CCOCC4)cc2)CCC3)cc1`, the Potency result in [5] was “inactive”.
As for `O=C(Nc1ccc2c(N3CCCCC3)ncnc2c1)c1ccccc1C(F)(F)F`, the results for the activity in test [1], in [3] and in [4] were -15.7%, -10.2% and -19.5%, respectively. Moreover, in [2], the activity change, negative = inhibition was -6.31%.
For `CC(C)CCn1c(=O)c2ccccc2n2c(CCC(=O)N3CCN(c4ccc(F)cc4)CC3)nnc12` the same measures were 1.78%, -61.2%, -6.79% and 0%.
For the compound `O=C(NCCCN1CCc2ccccc2C1)C1CCc2ncc(-c3ccc(F)cc3)n2C1` (stereo not drawn), the activity was -4.39% in [1], 3.39% in test [3] and -4.05% in [4]. Besides, in [2], the activity change, negative = inhibition was -6.35%.
The matching figures for `O=C(NCCc1ccccc1)c1ccc(CN2C(=O)CCn3nc(-c4ccccc4)cc32)cc1`: -6.47%, -28.8%, -5.57% and 0.906%.
